Data from PubChem BioAssay (NCI).
About 79,000 compounds went through this panel and 15% of them were active in at least one assay; those are over-represented in the sample as a whole. Active and inactive are the calls of the source. No stated cut-off is given here; in the data, active means growth inhibition above about 70%; inactive means the rest.

Experiments:
[1] = NCI Yeast Anticancer Drug Screen. Data for the mec2-1 strain (AID 157); settings: S. cerevisiae mec2-1 strain, active compounds read high
In short: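 Using mec2-1 yeast: add compound, measure growth, express inhibition versus vehicle-treated cultures.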

[2] = NCI Yeast Anticancer Drug Screen. Data for the rad14 strain (AID 159);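 further: 0% = growth of vehicle-treated control cultures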; settings: S. cerevisiae rad14 strain growth inhibition, active compounds read high
In short: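 Compound-treated yeast with a defined DNA-repair lesion; growth inhibition normalised to vehicle-treated cultures.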

[3] = NCI Yeast Anticancer Drug Screen. Data for the sgs1 mgt1 strain (AID 161);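 further: 0% = growth of cultures given vehicle only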; settings: S. cerevisiae sgs1 mgt1 strain, active compounds read high
In short: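 Percent growth inhibition was derived by comparing compound-exposed mutant yeast with vehicle-exposed cultures. The strain carries alterations in DNA damage repair.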

[4] = NCI Yeast Anticancer Drug Screen. Data for the CLN2oe strain (AID 163);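 further: 0% = growth of vehicle-only control cultures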; settings: S. cerevisiae CLN2oe strain, active compounds read high
In short: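 Whole-cell yeast growth assay. A strain engineered for altered cell-cycle control received compound, and inhibition relative to vehicle-treated cultures was recorded.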

[5] = NCI Yeast Anticancer Drug Screen. Data for the cln2 rad14 strain (AID 165);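 further: 0% = growth equal to vehicle treated cultures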; settings: S. cerevisiae cln2 rad14 strain, active compounds read high
In short: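 Yeast strain cln2 rad14, bearing defects in cell cycle control and DNA repair, serves as the test system; values reflect growth inhibition compared with vehicle.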

[6] = NCI Yeast Anticancer Drug Screen. Data for the bub3 strain (AID 167); settings: S. cerevisiae bub3 mutant strain, active compounds read high
In short: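 Growth of a checkpoint-deficient yeast mutant is measured after compound exposure. Values represent inhibition relative to vehicle.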

[7] = NCI Yeast Anticancer Drug Screen. Data for the wt2 strain (AID 169);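 further: 0% = growth of vehicle-treated yeast cultures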; settings: S. cerevisiae wt2 strain growth inhibition, active compounds read high
In short: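 Treated yeast vs. vehicle-treated yeast: growth inhibition determined.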

[8] = NCI Yeast Anticancer Drug Screen. Data for the sgs1 strain (AID 173);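 further: 0% = growth of vehicle-only control cultures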; settings: S. cerevisiae sgs1 mutant, active compounds read high
In short: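 A genetically defined yeast mutant is incubated with the test compound, and its growth is compared to that of the same strain given vehicle.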

[9] = NCI Yeast Anticancer Drug Screen. Data for the mlh1 rad18 strain (AID 175); settings: S. cerevisiae mlh1 rad18 strain growth inhibition, active compounds read high
In short: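 Steps: expose repair-defective yeast to compound; measure growth; express inhibition against vehicle-treated controls.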

[10] = NCI Yeast Anticancer Drug Screen. Data for the rad18 strain (AID 177); settings: S. cerevisiae rad18 mutant growth inhibition, active compounds read high
In short: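 Measured value is growth inhibition of a yeast strain bearing a DNA repair alteration, referenced to vehicle-treated cells.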

[11] = NCI Yeast Anticancer Drug Screen. Data for the rad52 strain (AID 147);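 further: 0% = growth of vehicle-treated control cultures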; settings: S. cerevisiae rad52 mutant growth inhibition, active compounds read high
In short: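 Here a repair-compromised yeast strain receives each compound; its growth is then quantified and normalised to vehicle-only controls.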

[12] = NCI Yeast Anticancer Drug Screen. Data for the wt1 strain (AID 149);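 further: 0% = growth of vehicle-treated wt1 cultures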; settings: S. cerevisiae wt1 strain (SPY 50644) growth inhibition, active compounds read high
In short: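 Readout: yeast growth inhibition, normalised to vehicle controls, in the wt1 strain exposed to test compounds.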

[13] = NCI Yeast Anticancer Drug Screen. Data for the rad50EPP+ strain (AID 151);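 further: 0% = growth of vehicle-treated control cultures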; settings: S. cerevisiae rad50 mutant strain, active compounds read high
In short: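 Read-out is yeast growth inhibition relative to vehicle; cells used were the rad50EPP+ strain.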

[14] = NCI Yeast Anticancer Drug Screen. Data for the mgt1 strain (AID 153); settings: S. cerevisiae mgt1 mutant growth inhibition, active compounds read high
In short: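 Measured: inhibition of mgt1 yeast growth by compound, normalized to vehicle-treated cultures.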

[15] = NCI Yeast Anticancer Drug Screen. Data for the rad50 strain (AID 155);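 further: 0% = growth of vehicle-only cultures of the same strain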; settings: S. cerevisiae rad50 strain growth inhibition, active compounds read high
In short: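 Compounds were tested on a yeast strain with an engineered DNA damage repair alteration; the reported value is growth inhibition normalised to vehicle treatment.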

[16] = NCI Yeast Anticancer Drug Screen. Data for the mlh1 strain (AID 171);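 further: 0% = growth of vehicle-treated control cultures of the same strain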; settings: S. cerevisiae mlh1 strain growth inhibition, active compounds read high
In short: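 A yeast strain with a defined genetic lesion serves as the test organism. Cultures receive compound or vehicle, and growth is measured.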

[17] = at 5.0 µM (retest, dose inferred, filed as 0.5)
[18] = at 50.0 µM (retest, dose inferred, filed as 5.0)

Measured: growth inhibition

CC(C)OC(=O)NNc1cccc(Cl)c1
inactive: [1]; [17] 21% | [1]; at 11.0 µM 55% | [2]; at 1.2 µM 4% | [2]; at 3.7 µM 12% | [3]; [17] 27% | [4]; at 1.2 µM -7% | [4]; at 3.7 µM -6% | [4]; at 11.0 µM 17% | [4]; at 33.0 µM 53% | [5]; [17] 51% | [6]; at 1.2 µM 3% | [6]; at 3.7 µM 44% | [7]; at 1.2 µM 1% | [7]; at 3.7 µM 13% | [8]; at 1.2 µM 2% | [8]; at 3.7 µM 23% | [9]; [17] 69% | [10]; at 1.2 µM 9% | [10]; at 3.7 µM 61%
active: [1]; at 33.0 µM 96% | [1]; [18] 96% | [1]; at 50.0 µM 99.2% | [1]; at 100.0 µM 98% | [2]; at 11.0 µM 76% | [2]; at 33.0 µM 98% | [2]; at 100.0 µM 98% | [3]; [18] 98% | [3]; at 50.0 µM 96.8% | [4]; at 100.0 µM 84% | [5]; [18] 99% | [5]; at 50.0 µM 97.8% | [6]; [17] 83% | [6]; at 11.0 µM 98% | [6]; at 33.0 µM 98% | [6]; [18] 98% | [6]; at 50.0 µM 99% | [6]; at 100.0 µM 98% | [7]; at 11.0 µM 80% | [7]; at 33.0 µM 97% | [7]; at 100.0 µM 98% | [8]; at 11.0 µM 97% | [8]; at 33.0 µM 98% | [8]; at 100.0 µM 98% | [9]; [18] 96% | [9]; at 50.0 µM 98% | [10]; at 11.0 µM 98% | [10]; at 33.0 µM 98% | [10]; at 100.0 µM 98%

CC(C)=CCc1c2c(c(O)c3c(=O)c(-c4ccc(O)c(O)c4)coc13)C=CC(C)(C)O2
active: [11]; at 11.0 µM 96% | [11]; at 33.0 µM 93% | [11]; at 100.0 µM 87% | [12]; at 11.0 µM 79% | [12]; at 33.0 µM 93% | [12]; at 100.0 µM 89% | [14]; at 11.0 µM 94% | [14]; at 33.0 µM 92% | [14]; at 100.0 µM 87% | [15]; at 11.0 µM 93% | [15]; at 33.0 µM 93% | [15]; [18] 91% | [15]; at 50.0 µM 84.8% | [15]; at 100.0 µM 88% | [1]; at 11.0 µM 87% | [1]; at 33.0 µM 91% | [1]; [18] 93% | [1]; at 50.0 µM 88% | [1]; at 100.0 µM 85% | [2]; at 11.0 µM 91% | [2]; at 33.0 µM 91% | [2]; at 100.0 µM 87% | [3]; [18] 93% | [3]; at 50.0 µM 87.5% | [4]; at 11.0 µM 95% | [4]; at 33.0 µM 91% | [4]; at 100.0 µM 81% | [5]; [18] 92% | [5]; at 50.0 µM 83.5% | [6]; at 11.0 µM 90% | [6]; at 33.0 µM 93% | [6]; [18] 92% | [6]; at 50.0 µM 84.8% | [6]; at 100.0 µM 87% | [7]; at 11.0 µM 77% | [7]; at 33.0 µM 92% | [7]; at 100.0 µM 87% | [8]; at 11.0 µM 91% | [8]; at 33.0 µM 91% | [8]; at 100.0 µM 85% | [9]; [18] 90% | [9]; at 50.0 µM 85.1% | [10]; at 11.0 µM 94% | [10]; at 33.0 µM 93% | [10]; at 100.0 µM 89%
inactive: [11]; at 1.2 µM -32% | [11]; at 3.7 µM -19% | [12]; at 1.2 µM -20% | [12]; at 3.7 µM -32% | [13]; at 1.2 µM -63% | [13]; at 3.7 µM -42% | [13]; at 11.0 µM -21% | [13]; at 33.0 µM -8% | [13]; at 100.0 µM -31% | [14]; at 1.2 µM -55% | [14]; at 3.7 µM -33% | [15]; at 1.2 µM -36% | [15]; at 3.7 µM -17% | [15]; [17] -3% | [1]; at 1.2 µM -89% | [1]; at 3.7 µM -93% | [1]; [17] 30% | [2]; at 1.2 µM -72% | [2]; at 3.7 µM -68% | [3]; [17] 18% | [4]; at 1.2 µM -32% | [4]; at 3.7 µM -5% | [5]; [17] 23% | [6]; at 1.2 µM -29% | [6]; at 3.7 µM -28% | [6]; [17] 14% | [7]; at 1.2 µM -50% | [7]; at 3.7 µM -52% | [8]; at 1.2 µM -46% | [8]; at 3.7 µM -36% | [9]; [17] 43% | [10]; at 1.2 µM -24% | [10]; at 3.7 µM -4%

CC1(C)CC(=O)C(C(=O)Nc2cccs2)=C(O)C1
active: [11]; at 100.0 µM 99% | [12]; at 100.0 µM 99% | [13]; at 100.0 µM 98% | [14]; at 33.0 µM 92% | [14]; at 100.0 µM 98% | [15]; at 33.0 µM 70% | [15]; at 50.0 µM 88.8% | [15]; at 100.0 µM 98% | [1]; at 33.0 µM 78% | [1]; at 50.0 µM 93% | [1]; at 100.0 µM 98% | [2]; at 33.0 µM 92% | [2]; at 100.0 µM 98% | [3]; at 50.0 µM 93.3% | [4]; at 100.0 µM 99% | [5]; at 50.0 µM 89.4% | [6]; at 33.0 µM 82% | [6]; [18] 70% | [6]; at 50.0 µM 90.8% | [6]; at 100.0 µM 99% | [7]; at 100.0 µM 99% | [16]; at 33.0 µM 92% | [16]; at 100.0 µM 99% | [8]; at 33.0 µM 88% | [8]; at 100.0 µM 99% | [9]; at 50.0 µM 90.4% | [10]; at 100.0 µM 99%
inactive: [11]; at 1.2 µM -8% | [11]; at 3.7 µM 7% | [11]; at 11.0 µM 17% | [11]; at 33.0 µM 64% | [12]; at 1.2 µM 21% | [12]; at 3.7 µM 28% | [12]; at 11.0 µM 23% | [12]; at 33.0 µM 50% | [13]; at 1.2 µM -56% | [13]; at 3.7 µM -63% | [13]; at 11.0 µM -53% | [13]; at 33.0 µM 18% | [14]; at 1.2 µM 10% | [14]; at 3.7 µM 18% | [14]; at 11.0 µM 35% | [15]; at 1.2 µM 14% | [15]; at 3.7 µM 16% | [15]; [17] 26% | [15]; at 11.0 µM 18% | [15]; [18] 42% | [1]; at 1.2 µM 3% | [1]; at 3.7 µM -18% | [1]; [17] 6% | [1]; at 11.0 µM 20% | [1]; [18] 49% | [2]; at 1.2 µM -10% | [2]; at 3.7 µM 2% | [2]; at 11.0 µM 10% | [3]; [17] -5% | [3]; [18] 61% | [4]; at 1.2 µM 15% | [4]; at 3.7 µM 26% | [4]; at 11.0 µM 29% | [4]; at 33.0 µM 63% | [5]; [17] 23% | [5]; [18] 37% | [6]; at 1.2 µM 26% | [6]; at 3.7 µM 23% | [6]; [17] 16% | [6]; at 11.0 µM 41% | [7]; at 1.2 µM 4% | [7]; at 3.7 µM 14% | [7]; at 11.0 µM 17% | [7]; at 33.0 µM 60% | [16]; at 1.2 µM 1% | [16]; at 3.7 µM 4% | [16]; at 11.0 µM 30% | [8]; at 1.2 µM 8% | [8]; at 3.7 µM 23% | [8]; at 11.0 µM 38% | [9]; [17] -36% | [9]; [18] 2% | [10]; at 1.2 µM 1% | [10]; at 3.7 µM 1% | [10]; at 11.0 µM 7% | [10]; at 33.0 µM 48%
